Test results published in PubChem BioAssay AID2315 (National Center for Advancing Translational Sciences (NCATS), 2010).
In all, about 290,000 compounds went through this assay and about 27,000 (9.3%) were called active. The sample holds actives, similar compounds and a random draw of the others, so the mix is not that of the screen. Values without a mark were called inactive. Cut-off read from the data, not from the text of the source: active = inhibition mostly above about 28% (no sharp cut-off); inactive = mostly below about 43%.

experiment: A qHTS for Small Molecule Inhibitors of Shiga Toxin; settings: Vero cells, Shiga toxin protein synthesis inhibition reporter; at 38.7 µM, stronger effect = higher value; note: 0% is about no effect

Structure (SMILES)	inhibition
C/C(=N\NC(=S)Nc1ccc(C)cc1)c1cc2ccccc2o1	30.5%
O=C(CCCCCn1c(=S)[nH]c2cc3c(cc2c1=O)OCO3)N1CCN(c2ccc(F)cc2)CC1	-1.92%
Cc1ccc(C)c(-n2nnnc2SCC(=O)c2c(N)n(C)c(=O)n(C)c2=O)c1	-10.4%
COc1ccc(CN2CCC(n3nccc3NC(=O)CCCc3ccccc3)CC2)cc1C	-2.11%
C=CCN1CN(S(=O)(=O)c2ccc(OC)cc2)c2nc3ccccc3nc21	8.86%
C=C1CCN(C(CC(C)C)C(=O)N2CCOCC2)S(=O)(=O)c2ccccc21 (stereo unspecified)	-4.26%
CCOc1ccc(C)cc1S(=O)(=O)NC1CCCCCC1	-4.32%
CC(C)c1ccc(NC(=S)NNc2ccc(Cl)c(C(=O)O)c2)cc1	52%
CCOCCCNC(=S)Nc1ccc2nc(N3CCN(CC)CC3)cc(C)c2c1	4.52%
Cc1cc2oc(=O)cc(CN(C)Cc3ccc(OC(F)F)cc3)c2cc1Cl	17.5%
CCOC(=O)c1c(S(=O)(=O)NCC(=O)Nc2ccc(C)cc2)c(C)n(C)c1C	-5.73%
CCc1nn(CCCC(=O)Nc2ccc(C)cc2C)c(=O)c2cc3occc3n12	-5.79%
Cc1ccccc1-n1c(C)cc(/C=C2\NC(=O)NC2=O)c1C	55.3% (active)
Cc1ccccc1C(=O)N1CCC(C(=O)Oc2ccc(C#N)cc2)CC1	-13.3%
CC(C)c1ccc(C(=O)NCCCc2ccccc2)cc1	60.6% (active)
C=CCn1cc(Cl)cc(C(=O)Nc2ccccc2)c1=O	16.8%
COc1cc(OC)c(NS(=O)(=O)c2cn(C)cn2)cc1Cl	11.1%
COc1ccc(OC)c(CNC(=O)CCc2nc(-c3cccs3)no2)c1	4.93%
Cc1cc(CN(C)C(=O)c2cc(COc3ccc(C)c(C)c3)on2)n[nH]1	59.9% (active)
COc1ccc(/C(C)=N/N2CCOCC2)c(O)c1	47.1% (active)
COc1ccc(CNc2c(CO)cnc3c2cnn3C)cc1	-11.4%
Cc1ccc2nc(S(=O)(=O)O)[nH]c2c1	-4.97%
COc1ccc(CNC(=O)c2nnn(CC(=O)Nc3cc(C)cc(C)c3)c2N)cc1	-9.11%
O=C(O)c1ccc(/C=C2/SC(=S)N(c3cccc(C(F)(F)F)c3)C2=O)cc1	-0.926%
CCN(CC)c1ccc(/C=N/NC(=O)c2cnccn2)c(O)c1	62.2% (active)
COc1ccc(NC(=O)c2cccc(Cl)c2)c[n+]1[O-]	-4.4%
